The whole screen tested about 350,000 compounds, of which about 2,100 (0.6%) were called active. Roughly 1% stayed inconclusive and do not appear here.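 Rule for the calls: active = activity change of -60% or lower, but not beyond a set lower limit; inconclusive = change between -60% and -40%, or beyond the set limit; inactive = change above -40%.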 The full list was thinned out, with actives kept by preference.
These compounds were tested against Relaxin receptor 1 (Homo sapiens) (UniProt Q9HBX9) (assay: qHTS Assay for Antagonists of the Relaxin Receptor RXFP1). Settings: HEK293-RXFP1, relaxin-stimulated cAMP HTRF, 30 min; at 57.5 µM; stronger effect = lower value.
Relaxin receptor 1 (Homo sapiens), sequence (Q9HBX9 whole entry, looked up): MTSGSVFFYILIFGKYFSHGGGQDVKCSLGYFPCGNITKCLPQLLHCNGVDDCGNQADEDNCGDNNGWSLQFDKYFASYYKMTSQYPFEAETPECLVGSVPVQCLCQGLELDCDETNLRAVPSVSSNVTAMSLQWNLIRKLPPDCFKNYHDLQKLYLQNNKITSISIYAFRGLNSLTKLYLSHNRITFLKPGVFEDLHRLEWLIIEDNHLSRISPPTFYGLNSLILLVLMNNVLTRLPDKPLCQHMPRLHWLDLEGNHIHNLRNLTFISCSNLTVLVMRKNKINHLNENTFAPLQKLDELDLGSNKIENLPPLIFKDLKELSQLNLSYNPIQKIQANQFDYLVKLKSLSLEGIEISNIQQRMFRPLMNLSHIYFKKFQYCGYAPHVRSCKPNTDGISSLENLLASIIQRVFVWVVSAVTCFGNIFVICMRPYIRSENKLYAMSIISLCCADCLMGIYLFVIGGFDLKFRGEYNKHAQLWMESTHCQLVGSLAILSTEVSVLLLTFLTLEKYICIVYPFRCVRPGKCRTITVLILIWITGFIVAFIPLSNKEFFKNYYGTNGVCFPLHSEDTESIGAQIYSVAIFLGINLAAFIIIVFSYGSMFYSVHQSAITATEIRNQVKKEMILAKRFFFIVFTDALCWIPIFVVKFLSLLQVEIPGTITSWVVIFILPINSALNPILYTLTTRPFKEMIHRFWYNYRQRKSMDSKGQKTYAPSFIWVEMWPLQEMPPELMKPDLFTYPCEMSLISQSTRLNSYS
With `Cc1cc(C)n2nc(SCC(N)=O)nc2n1` the activity change, negative = inhibition was -10.1% (inactive).
`N#CCSc1nc2c(c(=O)n1Cc1ccccc1)C1(CCCC1)Cc1ccccc1-2` was tested, and the activity change, negative = inhibition was -9.93% (inactive).
In the case of `CCCC(=O)O[C@]1(C(=O)COC(=O)CC)CC[C@@H]2[C@@H]3CCC4=CC(=O)CC[C@]4(C)[C@H]3[C@@H](O)C[C@@]21C`, the activity change, negative = inhibition is reported as -16.1% (inactive).
`CCc1ccc(N2C(=O)CN(S(=O)(=O)CC)CC2(C)C(=O)NC2CCCCC2)cc1` (centres undefined) was tested, and the activity change, negative = inhibition was 4.08% (inactive).
With `CCC1=Nc2cc(C(=O)NCCCN3CCOCC3)ccc2Sc2ccc(Br)cc21` the activity change, negative = inhibition was -16.7% (inactive).
In the case of `COc1ccc(CNC(=O)CCn2cccc2)cc1`, the activity change, negative = inhibition is reported as -6.31% (inactive).
With `CCOC(=O)c1c(C)[nH]c(=S)c(C#N)c1-c1ccccc1` the activity change, negative = inhibition was -118% (active).
`O=C(Nc1nc2c(s1)CCCC2)c1ccccc1F` was tested, and the activity change, negative = inhibition was -33.1% (inactive).
In the case of `O=C(CCN1CCN(C/C=C/c2ccccc2)CC1)Nc1ccccc1Cl`, the activity change, negative = inhibition is reported as 3.3% (inactive).
In the case of `O=C(OC12CC3CC(CC(C3)C1)C2)c1ccc(NCc2cc(O)ccc2O)cc1`, the activity change, negative = inhibition is reported as -37.9% (inactive).
For `COc1ccc(OC)c(NC(=O)/C=C/c2ccc(C)o2)c1`, the activity change, negative = inhibition was -0.228% (inactive).
In the case of `CC(C)N(C(=O)CSc1nnc(NC2CC2)s1)c1ccccc1`, the activity change, negative = inhibition is reported as -4.86% (inactive).
`CC(CCCc1ccccc1)NC(=O)c1nn(-c2ccc(Cl)cc2)nc1CO` (centres undefined) was tested, and the activity change, negative = inhibition was -85.1% (active).
For `COc1ccc(N2CCN(C(=O)CNC(=O)c3ccc(Br)o3)CC2)cc1`, the activity change, negative = inhibition was -3.36% (inactive).
For `O=C(Nc1cccc(Cl)c1)c1csnn1`, the activity change, negative = inhibition was -3.98% (inactive).
For `COc1ccc(CCC(=O)NCCc2csc(-c3ccc(Cl)cc3)n2)cc1`, the activity change, negative = inhibition was -21.7% (inactive).
For `Cc1cccc(NC(=O)Cn2cc(S(=O)(=O)Cc3ccccc3Cl)c3ccccc32)c1`, the activity change, negative = inhibition was -19.7% (inactive).
For `CCC1(CC)Cc2ccccc2-c2nc(CCl)[nH]c(=O)c21`, the activity change, negative = inhibition was -80.4% (active).
`COc1ccc(OC)c(CNC(=O)c2c3c(nc4ccccc24)C(=O)N(C2CCCCC2)C3)c1` was tested, and the activity change, negative = inhibition was -60.9% (active).
With `CC1(C)CC(N2CCN(C(c3ccccc3)c3ccccc3)CC2)=CC(=[N+]2CCCCC2)C1` the activity change, negative = inhibition was -86.5% (active).
In the case of `Cc1cc(-c2ccccc2)n2nc(-c3ccccc3)cc2n1`, the activity change, negative = inhibition is reported as -15.7% (inactive).
For `O=C(COC(=O)c1ccccn1)NNC(=O)c1ccc([N+](=O)[O-])cc1`, the activity change, negative = inhibition was -74.5% (active).
`O=C(O)c1c(CNCc2cccc(F)c2)c2ccccc2n1Cc1ccccc1` was tested, and the activity change, negative = inhibition was -7.86% (inactive).
For `CO/N=C(\C(=O)N[C@@H]1C(=O)N2C(C(=O)O)=C(Cn3nnc(C)n3)CS[C@H]12)c1csc(N)n1`, the activity change, negative = inhibition was 10% (inactive).
`O=C(Nc1ccccc1Cl)N1CCC(CN2CCCC2)CC1` was tested, and the activity change, negative = inhibition was 2.65% (inactive).
`OCC(CO)(CO)NCc1ccc(-c2ccccc2)cc1` was tested, and the activity change, negative = inhibition was -7.18% (inactive).
For `CC(C)c1ccc(OCC(=O)N(Cc2ccc(N(C)C)cc2)C2CCS(=O)(=O)C2)cc1` (centres undefined), the activity change, negative = inhibition was -31.5% (inactive).
With `Cn1cccc1/C=C1\SC(=O)N(CC(=O)Nc2ccc(F)cc2)C1=O` the activity change, negative = inhibition was -75.7% (active).
In the case of `Cc1c(C)n(Cc2ccc(Cl)cc2)c2ccc(C(=O)NCCc3ccc(S(N)(=O)=O)cc3)cc12`, the activity change, negative = inhibition is reported as -10.3% (inactive).
In the case of `Cc1ccc(NC(=O)CSc2nc3ccccc3c3nc(CCn4cncc4C)nn23)cc1F`, the activity change, negative = inhibition is reported as -6.58% (inactive).
`CCCCOc1ccc(CN2C(=O)C(=O)c3cc(Br)cc(C)c32)cc1OC` was tested, and the activity change, negative = inhibition was -71.4% (active).
In the case of `COCCn1c(=S)[nH]c2cc(C(=O)NCCc3ccc(OC)c(OC)c3)ccc2c1=O`, the activity change, negative = inhibition is reported as 2.84% (inactive).
With `COc1ccc2c(CNCCc3ccccc3C)c(C(=O)O)n(Cc3ccccc3C)c2c1` the activity change, negative = inhibition was -12.7% (inactive).
For `Cc1cc(NC(=O)CSc2ncc(C(F)(F)F)cc2Cl)no1`, the activity change, negative = inhibition was -64.7% (active).
`CC(C)Cn1c(=O)c2ccccc2n2c(CCC(=O)NCc3ccccn3)nnc12` was tested, and the activity change, negative = inhibition was 1.58% (inactive).
For `COc1ccc(OC)c(CNC(=O)CN2C(=O)CCn3nc(-c4cn(C)c5ccccc45)cc32)c1`, the activity change, negative = inhibition was -2.73% (inactive).
In the case of `CCOc1ccccc1C(=O)Nc1ccc(S(=O)(=O)N2CCCCC2c2cccnc2)cc1` (centres undefined), the activity change, negative = inhibition is reported as -12.4% (inactive).
For `COc1ccc(CNC(=O)CSCc2nc(-c3ccccc3F)oc2C)cc1`, the activity change, negative = inhibition was -25.8% (inactive).
For `Cc1nn(-c2ccccc2)c(Cl)c1/C=N/NC(=O)c1nn(C)cc1[N+](=O)[O-]`, the activity change, negative = inhibition was -8.41% (inactive).
`Cc1ccc(N(C(=O)c2snc(C(N)=O)c2N)C(C(=O)NCC2CCCO2)c2c[nH]c3ccccc23)cc1` (centres undefined) was tested, and the activity change, negative = inhibition was -19% (inactive).
With `CCCCOc1ccc(Cn2c(=O)oc3ccc(C)cc32)cc1OC` the activity change, negative = inhibition was -39.4% (inactive).
With `O=C(COc1ccc(Cl)cc1)N(Cc1ccco1)Cc1ccco1` the activity change, negative = inhibition was -34.6% (inactive).
With `CCOC(=O)c1cnc2c(C)cc(C)cc2c1Nc1ccc(N2CCOCC2)cc1` the activity change, negative = inhibition was -5% (inactive).
In the case of `CC(=O)c1c(C)[nH]c(=S)c(C#N)c1-c1ccc(F)cc1`, the activity change, negative = inhibition is reported as 7.17% (inactive).
`CCc1nnc(NC(=O)c2ccco2)s1` was tested, and the activity change, negative = inhibition was 0.195% (inactive).
With `CN1CCc2ccccc2C1Cc1ccccc1NC(=O)c1sc2ccccc2c1Cl` (centres undefined) the activity change, negative = inhibition was 5.13% (inactive).
`O=C(N/N=C/c1ccc(O)c(O)c1)C1c2ccccc2Oc2ccccc21` was tested, and the activity change, negative = inhibition was -17.9% (inactive).
In the case of `CCOc1ccc(-c2nonc2NC(=O)c2oc3ccc(C)cc3c2C)cc1OCC`, the activity change, negative = inhibition is reported as 6.02% (inactive).
For `O=C(OCCN1CCOCC1)c1cccnc1Nc1cccc(C(F)(F)F)c1`, the activity change, negative = inhibition was -38.4% (inactive).
In the case of `Cc1ccccc1CNC(=O)CCC(=O)N1Cc2ccccc2Oc2ncccc21`, the activity change, negative = inhibition is reported as -120% (active).
In the case of `COc1ccc(C2Sc3ccccc3NC3=C2C(=O)c2ccccc23)c(OC)c1OC` (centres undefined), the activity change, negative = inhibition is reported as 3.16% (inactive).
For `Cn1cccc1/C=C1\SC(=S)N(NC(=O)c2ccc(Cl)cc2)C1=O`, the activity change, negative = inhibition was -8.62% (inactive).
In the case of `C/C=C/C=N/NC(=O)c1ccncc1`, the activity change, negative = inhibition is reported as 14.4% (inactive).
`CC(C)(C)NCc1cc(Br)ccc1OC1CCCC1` was tested, and the activity change, negative = inhibition was -6.03% (inactive).

— PubChem BioAssay AID1259400 (National Center for Advancing Translational Sciences (NCATS), 2018)
% is set by controls: 0 for no effect and ±100 for the full control effect.
